Measured values published in PubChem BioAssay (EPA / NIEHS).
“And” between values parts separate entries of the source, which are not always exact repeats. Equal entries are not always repeated. Some compounds were tested as several samples or in several runs, with calls that do not always agree. The source made the active and inactive calls. The calls were made as follows: active = hit-call score of the fitted dose curve at least 0.9, where 1 is the maximum; inactive = score below 0.9.

Experiment: BSK_IMphg_SRB: Viability Assessment in the BioMAP Diversity Plus: IMphg Assay (AID 2284292);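 also: measured one day after compound addition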
Settings: primary human endothelial cells with macrophages
Experimental: BSK_IMphg is a cell-based, multiplexed-readout assay that uses venular endothelial cells and macrophages, a human vascular primary cell, with measurements taken at 24 hours after chemical dosing in a microplate: 96-well plate.BSK_IMphg_SRB is an assay component measured in the BSK_IMphg assay. It measures […] related to cell death using Sulforhodamine staining technology.Data from the assay component BSK_IMphg_SRB was analyzed at the endpoint, BSK_IMphg_SRB, in the positive analysis fitting direction relative to DMSO as the negative control and baseline of activity. Using a type of viability reporter, gain or loss-of-signal activity can be used to understand protein changes. To generalize the intended target to other relatable targets, this assay endpoint is annotated to the 'cell morphology' intended target family, where the subfamily is 'cell conformation'.
The levels of cell surface (or secreted, indicated by the prefix "s") biomarker endpoints were measured by ELISA. Overt cytotoxicity to cells in confluent adherent cultures (all systems other than the BT system) was assessed by measuring total protein levels using sulforhodamine B (SRB) staining in parallel cultures at the time of biomarker measurements, indicated as SRB endpoints. For proliferation assays for adherent cell types, individual cell types are cultured at sub-confluence and relative cell numbers quantified by SRB staining at time points optimized for each system (48 h: 3C and CASM3C systems; 72 h: BT and HDF3CGF systems; 96 h: SAg system). SRB was performed by staining cells with 0.1% SRB after fixation with 10% TCA and reading wells at 560 nm.Viability and proliferation of PBMC (T cells) was quantified by Alamar Blue reduction for the SAg and BT systems. For PBMC viability (referred to as PBMC Cytotoxicity within the assay endpoint names), cells were plated (75,000/well in a 96-well plate) and then chemical samples added for 1 h before addition of activators, SEB and TSST-1 (20 ng/mL final concentration each). Cells were incubated for 90 h. Then, Alamar Blue (20 uL/well) (Invitrogen, Cat DAL1100) was added for 6 h, and the plates were read with a fluorescence microplate reader at 546/580 nm (excitation/emission). For PBMC proliferation, cells were plated and activated as above but incubated for only 16 h prior to addition of Alamar Blue. Plates were read after 6 h.

Row | Structure (SMILES) | outcome | AC50
1 | O=C(Cl)C(F)(F)C(F)(F)C(F)(F)C(F)(F)C(F)(F)C(F)(F)C(F)(F)F | inactive | 
2 | NS(=O)(=O)C(F)(F)C(F)(F)C(F)(F)C(F)(F)C(F)(F)C(F)(F)F | inactive | 
3 | OCC(F)(F)C(F)(F)C(F)(F)C(F)(F)C(F)(F)C(F)(F)C(F)(F)C(F)(F)CO |  | 52.9 µM (active) and 54 µM (active)
4 | O=S(=O)(O)CCC(F)(F)C(F)(F)C(F)(F)C(F)(F)F | inactive | 
5 | C=CC(=O)OCC(F)(F)C(F)(F)C(F)(F)COC(=O)C=C | inactive | 43.8 µM (active)
6 | O=C(F)C1(F)C(F)(F)C(F)(F)C(F)(F)C(F)(F)C1(F)F | inactive | 
7 | O=C(O)C(F)(F)OC(F)(F)C(F)(F)OC(F)(F)C(F)(F)OC(F)(F)F | inactive | 
8 | C[Si](Cl)(Cl)CCC(F)(F)C(F)(F)C(F)(F)C(F)(F)C(F)(F)C(F)(F)F | inactive | 
9 | FC(F)(F)C(F)(F)C(F)(F)C(F)(F)C(F)(F)C(F)(F)C(F)(F)CCI | inactive | 
10 | NC(=O)C(F)(F)C(F)(F)C(F)(F)C(F)(F)C(N)=O | inactive | 
11 | NC(=O)C(F)(F)C(F)(F)C(F)(F)C(F)(F)C(F)(F)C(F)(F)C(F)(F)F | inactive | 
12 | CCOC(=O)CC(=O)C(F)(F)C(F)(F)F | inactive | 
13 | OCC(O)CC(F)(F)C(F)(F)C(F)(F)C(F)(F)F (stereo not given) | inactive | 
14 | NCC(F)(F)C(F)(F)C(F)(F)C(F)(F)C(F)(F)C(F)(F)C(F)(F)C(F)(F)F | inactive | 
15 | O=C(Cl)C(F)(F)C(F)(F)C(F)(F)C(F)(F)C(F)(F)C(F)(F)F | inactive | 
16 | O=C(O)CCC(F)(F)C(F)(F)C(F)(F)F | inactive | 
17 | O=S(=O)(OCC(F)(F)F)C(F)(F)C(F)(F)C(F)(F)C(F)(F)F | inactive | 
18 | O=C(O)CCC(F)(F)C(F)(F)C(F)(F)C(F)(F)C(F)(F)C(F)(F)C(F)(F)F | inactive | 
19 | O=C(O)C(F)(F)C(F)(F)C(F)(F)OC(F)(C(F)(F)F)C(F)(F)F | inactive | 
20 | O=S(=O)(O)CCC(F)(F)C(F)(F)C(F)(F)C(F)(F)C(F)(F)C(F)(F)C(F)(F)C(F)(F)F | inactive | 

Row | Structure (SMILES) | outcome | AC50
21 | NC(O)(C(F)(F)F)C(F)(F)F | inactive | 
22 | O=C(O)C(F)(F)C(F)(F)C(F)(F)C(=O)O | inactive | 
23 | C=CC(=O)OCC(F)(F)C(F)(F)C(F)(F)C(F)(F)C(F)(F)C(F)(F)C(F)(F)C(F)F | inactive | 
24 | C=C(C)C(=O)OCC(F)(F)C(F)(F)C(F)(F)C(F)F | inactive | 
25 | OCCCCC(F)(F)C(F)(F)C(F)(F)C(F)(F)F | inactive | 
26 | NC(=O)C(F)(F)C(F)(F)C(F)(F)C(F)F | inactive | 
27 | FC(F)(F)C(F)(F)C(F)(F)C(F)(F)C(F)(F)C(F)(F)CC[Si](Cl)(Cl)Cl | inactive | 
28 | O=S(=O)(Cl)C(F)(F)C(F)(F)C(F)(F)C(F)(F)C(F)(F)C(F)(F)C(F)(F)C(F)(F)F | inactive | 
29 | O=C(O)C(F)(F)C(F)(F)C(F)(F)OC(F)(F)F | inactive | 
30 | NCC(F)(F)C(F)(F)C(F)(F)C(F)(F)C(F)(F)C(F)(F)F | inactive | 
31 | COC(F)(C(F)F)C(F)(F)F (stereo not given) | inactive | 
32 | OCC(F)(F)C(F)(F)C(F)(F)C(F)(F)C(F)(F)C(F)(F)CO | inactive | 
33 | CCN(CCO)S(=O)(=O)C(F)(F)C(F)(F)C(F)(F)C(F)(F)C(F)(F)C(F)(F)C(F)(F)C(F)(F)F |  | 30 µM (active)
34 | O=C(O)C(F)(F)C(F)(F)C(F)(F)C(F)(F)C(F)(F)C(F)(F)C(F)F | inactive | 
35 | CN(C(=O)C(F)(F)C(F)(F)C(F)(F)F)[Si](C)(C)C | inactive | 
36 | C=CC(=O)OCCC(F)(F)C(F)(F)C(F)(F)C(F)(F)F | inactive | 
37 | OCCCC(F)(F)C(F)(F)C(F)(F)C(F)(F)C(F)(F)C(F)(F)C(F)(F)C(F)(F)F |  | 47.2 µM (active) and 31 µM (active)
38 | NC(=O)C(F)(F)C(F)(F)C(F)(F)F | inactive | 
39 | OC(O)C(F)(F)C(F)(F)F | inactive | 
